# The panel holds about 83,000 compounds, 20% with a hit somewhere; the sample as a whole holds those more often.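 Cells were grown in 96-well plates and exposed to the test compound at a single concentration for 48 hours; results are reported as percent growth, with values below 10 considered active.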 A number with no mark means an inactive call. The source made the active and inactive calls.
# Key:
# Test in all cases: NCI-60 one-dose screen, 48 h (100 = growth as untreated, 0 = no growth, -100 = all killed)
# Settings in all cases: 10 µM unless noted
# DU-145 prostate = system: DU-145 prostate
# K-562 leukemia = system: K-562 leukemia
# MALME-3M melanoma = system: MALME-3M melanoma
# MDA-MB-231 breast = system: MDA-MB-231 breast
# RXF 393 renal = system: RXF 393 renal
# SF-268 CNS = system: SF-268 CNS
# SF-295 CNS = system: SF-295 CNS
# SF-539 CNS = system: SF-539 CNS
# UACC-257 melanoma = system: UACC-257 melanoma
# M14 melanoma = system: M14 melanoma
# HCT-15 colon = system: HCT-15 colon
# HT29 colon = system: HT29 colon
# SNB-75 CNS = system: SNB-75 CNS
# SNB-19 CNS = system: SNB-19 CNS
# U251 CNS = system: U251 CNS
# PC-3 prostate = system: PC-3 prostate
# SK-MEL-5 melanoma = system: SK-MEL-5 melanoma
# LOX IMVI melanoma = system: LOX IMVI melanoma
# SK-MEL-28 melanoma = system: SK-MEL-28 melanoma
# UACC-62 melanoma = system: UACC-62 melanoma
Compound,growth (DU-145 prostate),growth (K-562 leukemia),growth (MALME-3M melanoma),growth (MDA-MB-231 breast),growth (RXF 393 renal),growth (SF-268 CNS),growth (SF-295 CNS),growth (SF-539 CNS),growth (UACC-257 melanoma),growth (M14 melanoma),growth (HCT-15 colon),growth (HT29 colon),growth (SNB-75 CNS),growth (SNB-19 CNS),growth (U251 CNS),growth (PC-3 prostate),growth (SK-MEL-5 melanoma),growth (LOX IMVI melanoma),growth (SK-MEL-28 melanoma),growth (UACC-62 melanoma) [%]
Nc1nc2c3ccncc3cc(-c3cccc(Cl)c3)c2c2cnccc12,40.5%,17.1%,57%,52.8%,10.4%,49.5%,31.4%,30.1%,59%,45.7%,28.5%,33.2%,57%,51.4%,29.2%,20%,50.4%,-50.9% (active),53.1%,–
Cc1cccc(C)c1NC(=O)CSC(=S)N1CCCCC1,108%,87.5%,88.4%,119%,111%,96%,101%,99.5%,102%,102%,105%,103%,96%,111%,105%,97.6%,112%,98.2%,105%,–
COc1ccc2[nH]c(-c3ccc(Cl)cc3)cc(=O)c2c1,105%,97.4%,98.6%,95.6%,111%,98.2%,97%,99.9%,98%,95.1%,96.4%,96.3%,93.4%,96%,96.7%,88%,95.6%,100%,104%,–
COc1cc(/C=C2\C(=O)N(CC(O)COc3cc(O)c4c(=O)cc(-c5ccccc5)oc4c3)c3ccccc32)cc(OC)c1O (centres undefined),85.6%,71.4%,99.1%,84.6%,101%,80%,95.1%,88.1%,110%,88.7%,59.1%,88.2%,81.1%,92.2%,91.6%,61.1%,50%,80.2%,92%,–
C=C1C(=O)O[C@H]2[C@H]1CC/C(COC(=O)NCCc1c[nH]c3ccccc13)=C\CC[C@@]1(C)O[C@@H]21,11.7%,0.512% (active),-33.5% (active),-19.3% (active),-89.3% (active),62.3%,83.4%,-35.6% (active),63.3%,-52.1% (active),-9.58% (active),-39.8% (active),61.3%,56.9%,59.9%,35.1%,12.8%,-63.2% (active),-17.6% (active),–
Cc1cc(N2CCCC2)nc(N(CCNc2ccnc3cc(Cl)ccc23)Cc2ccco2)n1,50.3%,-1.93% (active),28.2%,11.7%,-0.497% (active),55.5%,18.8%,-10.7% (active),69.8%,-63.2% (active),18.3%,5.58% (active),68.8%,29.4%,46.5%,0.723% (active),-93% (active),4.43% (active),31%,–
CCOC(=O)N1CCN(CCCCOc2ccc(C(C)(C)CC)cc2)CC1,104%,68.1%,92.3%,102%,111%,105%,98.4%,104%,94%,87.9%,87.7%,78.1%,106%,108%,88.5%,71.5%,88.6%,99.7%,100%,–
Cc1cc(Cl)nc(N(CCNc2ccnc3cc(Cl)ccc23)Cc2ccco2)n1,52.2%,16.2%,81.3%,19.3%,-15.7% (active),66.7%,59.4%,-41.6% (active),115%,55.3%,35.7%,30.3%,81.5%,37.9%,17.9%,34.1%,42.9%,22.5%,3.02% (active),–
CCCCC[C@H]1C/C=C2/C(=O)C(Cl)=C[C@@H]2C/C=C\CCCC(=O)O[C@@H](CCCCC)C/C=C2/C(=O)C(Cl)=C[C@@H]2C/C=C\CCCC(=O)O1,-31.4% (active),0.851% (active),-14.1% (active),-29.9% (active),-87.5% (active),1.58% (active),-27.3% (active),-11.3% (active),-63.5% (active),-61.5% (active),-24.6% (active),-56% (active),11.9%,-57.8% (active),-78.7% (active),-37.7% (active),-94.4% (active),-74.7% (active),-48.1% (active),–
O=C1Nc2ccccc2/C1=C/c1cn(CCCn2c3ccccc3c(=O)c3ccccc32)c2ccccc12,102%,91.7%,98.7%,67.9%,104%,79.2%,91.5%,86.8%,109%,91.1%,82.3%,91.8%,69.7%,98.2%,93.3%,62.5%,74.7%,86%,107%,–
COc1cnc2c(c1)C(=O)c1c-2n(CCCNC(C)C)c(=O)c2cc([N+](=O)[O-])ccc12,-58.4% (active),-14.4% (active),-58.2% (active),-60.5% (active),-80.7% (active),-61.2% (active),-76.2% (active),-63% (active),-67% (active),-76.8% (active),-56.2% (active),-33.7% (active),-79.2% (active),-44.7% (active),-80.6% (active),-54.3% (active),-98.9% (active),-86.9% (active),-62.6% (active),–
C[C@@H](C(=O)O)c1ccc2c3cc(Cl)ccc3n(Cc3cc(=O)oc4ccc(Cl)cc34)c2c1,103%,98.2%,89.5%,106%,116%,93.4%,103%,102%,104%,100%,99.1%,96.9%,90.8%,101%,101%,98.3%,98.4%,96.4%,99.9%,–
COc1cc(/C=C/c2cc(/C=C/c3ccc(O)c(OC)c3)n(-c3ccccc3)c(=O)n2)ccc1O,86.7%,53.9%,90.4%,61.4%,68.3%,72.3%,88%,79.5%,88.9%,85.7%,80.8%,-13% (active),56.9%,76.2%,56.1%,70.4%,–,61%,78.8%,69.9
O=C(NCN1C(=O)c2cccc3cccc(c23)C1=O)N1CCC(Cc2ccccc2)CC1,106%,90.2%,96.6%,98.2%,107%,100%,96.8%,102%,103%,92.5%,104%,70.1%,89.4%,92.5%,97.5%,72.9%,101%,97.5%,107%,–
O=C(N/N=C/c1ccccc1SSc1ccccc1/C=N/NC(=O)c1ccccc1)c1ccccc1,35.3%,18.3%,48.9%,44.7%,34.2%,32%,38.2%,26.9%,45.1%,12.9%,21.6%,43.3%,65.8%,44.8%,34.1%,40.2%,22.5%,11.1%,39.6%,–
NCCn1cc(-c2nc(-c3c[nH]c4ncccc34)cs2)c2ccccc21,99.5%,82.9%,73.8%,66.2%,84.9%,84.7%,105%,90.2%,92.8%,96.9%,88.6%,98.2%,61.9%,89.4%,91.5%,70.2%,77.2%,89.9%,107%,–

# — PubChem BioAssay (NCI)
